Bioassay records as filed in PubChem BioAssay.
In the library only some 1.8% were active in any assay of this set; here they are far more common.
VDR inhibitor = vitamin D3 receptor (human) inhibition; P11473; VDR-SRC2-3 peptide fluorescence polarization, 2 h; Potency, µM, most hits filed as inhibitors; 0.93% of 400,000 active
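Two reagent solutions held at 4 deg C in the dark were dispensed, compounds pinned at 23 nl, and the mixture incubated 2 h at room temperature. Read-out: fluorescence polarization of VDR–SRC2-3 peptide binding.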
TrxR1 inh = blocks rat thioredoxin reductase 1 | O89049 | recombinant rTrxR1, NADPH fluorescence consumption, selenite substrate | Potency, µM (series often up to 114 µM), most hits filed as inhibitors | 1% of 390,000 active; note: nearly all actives have a fitted effect of over 65% in size
Target sequence (O89049 whole entry, looked up): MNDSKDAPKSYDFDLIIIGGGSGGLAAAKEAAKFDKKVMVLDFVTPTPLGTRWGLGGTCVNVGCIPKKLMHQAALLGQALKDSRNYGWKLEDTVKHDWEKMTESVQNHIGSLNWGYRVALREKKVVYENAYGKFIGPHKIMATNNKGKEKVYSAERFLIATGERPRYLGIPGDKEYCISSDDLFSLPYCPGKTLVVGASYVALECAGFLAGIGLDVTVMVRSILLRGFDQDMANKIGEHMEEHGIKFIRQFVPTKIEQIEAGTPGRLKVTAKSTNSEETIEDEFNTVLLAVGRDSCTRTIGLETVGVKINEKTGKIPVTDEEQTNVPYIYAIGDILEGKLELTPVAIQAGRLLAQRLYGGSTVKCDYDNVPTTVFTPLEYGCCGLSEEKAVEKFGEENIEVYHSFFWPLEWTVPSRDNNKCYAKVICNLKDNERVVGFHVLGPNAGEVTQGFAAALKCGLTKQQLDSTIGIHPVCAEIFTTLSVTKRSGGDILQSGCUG
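Rat TrxR1 (90 nM in the dispensed reagent) was pre-reduced with 400 uM NADPH for 5 min at room temperature, then incubated with compound for 15 min. After 400 uM selenite was added, NADPH fluorescence (Ex 340/Em 450 nm) was followed for 8 min.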
TrxR1 substrate = is turned over as a substrate by rat TrxR1. O89049. purified TrxR1 substrate turnover, NADPH consumption readout. Potency, µM (series often up to 114 µM). 0.01% of 390,000 active; note: nearly all actives have a fitted effect of over 50% in size
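Rat TrxR1, dispensed at 90 nM, was prereduced with 400 uM NADPH (final) for 5 min at ~22 deg C, then incubated with compound 15 min before 400 uM selenite. A first-read NADPH fluorescence drop versus no-compound background flagged substrates.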
Vif-A3G inh = Vif-A3G binding inhibition; 0.076% of 410,000 active; HeLa A3G-eYFP + Vif (tagged APOBEC3G with the HIV-1 protein that degrades it), YFP fluorescence, overnight; Potency, µM (series often up to 46.1 µM), hits mostly inhibitors; AID 602310; note: nearly all actives have a fitted effect of over 60% in size
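Read-out is eYFP fluorescence (Ex 488/Em 500-530) from Vif-expressing HeLa A3G-eYFP cells; more signal means A3G escaped Vif-mediated degradation. Cells plated overnight, compound pinned in, incubated overnight at 37 deg C.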
Vif-APOBEC3F blk = Vif-A3F binding inhibition; Potency, µM (top dose mostly 46.1 µM); HeLa A3F-eYFP + Vif (tagged APOBEC3F with the HIV-1 protein that degrades it), YFP fluorescence increase; 0.2% of 390,000 active; note: nearly all actives have a fitted effect of over 65% in size
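HeLa cells stably expressing A3F-eYFP plus Vif, plated and incubated overnight at 37 deg C, then exposed to compounds overnight at 37 deg C. Blocked degradation read as raised yellow fluorescence (Ex 488/Em 500-530).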
A number is an active result; - = inactive; ? = inconclusive; . = no result given; ! = repeats disagree; [ ] = remark or other dose. Calls come from the whole dose curve; as a rule, active = well fitted curve in the direction sought with a large enough effect; inconclusive = small, poorly fitted or top-dose-only effect, or another doubt; inactive = no such curve, though single readings can be large; an effect the other way counts as inactive or inconclusive.

SMILES | VDR inhibitor | TrxR1 inh | TrxR1 substrate | Vif-A3G inh | Vif-APOBEC3F blk
CCOc1cc2sc(N3CCC(C(=O)Nc4ccccc4Cl)CC3)nc2cc1Br | - | - | - | - | -
CCOc1ccc(NC(=O)CSc2cn(CC(=O)N3CCOCC3)c3ccccc23)cc1 | - | - | - | - | -
C=C1C=C(C)n2ncc(C(=O)Nc3ccc(C)cn3)c2N1 | . | - | - | . | .
Cc1ccc(S(=O)(=O)/N=C(\Sc2ccccc2)c2ccccc2)cc1 | ? | 2.82µM | - | - | -
O=C(CC1SC(=O)N(c2ccccc2)C1=O)Nc1ccc(Br)cc1 (centres undefined) | 35µM | - | - | - | -
COc1cc(OC)c(OC)cc1/C=C/c1nccc2ccccc12 | . | - | - | - | .
CC1=NN(c2ccccc2)C(=O)C1=Cc1ccccc1 | . | . | . | - | -
O=C1CSc2ccc(S(=O)(=O)CCC(=O)NC3CCCCC3)cc2N1 | - | 14.1µM | - | - | -
Cn1ccnc1Sc1ccc(C=O)cc1[N+](=O)[O-] | - | - | - | - | -
Cc1c(OCC(=O)N2CCC(C(N)=O)CC2)ccc2c3c(c(=O)oc12)CCC3 | - | - | - | - | -
CC(C)C(NC(=O)c1cccnc1)C(=O)O (centres undefined) | 79µM | - | - | - | -
COc1ccc(-c2csc(Nc3ccc(S(N)(=O)=O)cc3)n2)cc1OC | - | - | - | - | -
O=C(Nc1cccnc1)c1cc(-c2cccc(Cl)c2)on1 | 79µM! | - | - | - | -
CCC(CO)Oc1cc(NCc2cccc(C)c2)c2ncn(C(C)C)c2c1 (centres undefined) | 89µM | - | - | - | -
CC(=O)c1ccc(NC(=O)CSc2nnc(-c3ccco3)c(-c3ccco3)n2)cc1 | 22.4µM | 7.08µM | - | - | -
O=C(NC(NNc1ccc([N+](=O)[O-])cc1)(C(F)(F)F)C(F)(F)F)c1ccc(F)cc1 | ? | 28.2µM | - | - | -
CCN(C(=O)COC(=O)/C=C/c1ccco1)C1CCCCC1 | - | 35.5µM | - | - | -
Cc1ccccc1NC(=O)c1ccccc1OCC(=O)Nc1ccc(Br)cc1 | . | - | - | - | .
N#Cc1c(-c2ccccc2)nc(SCc2ccc(Cl)cc2)[nH]c1=O | 79.4µM | - | - | - | -
N#Cc1cc([N+](=O)[O-])c2sc(C(N)=O)[n+]([O-])c2c1 | - | - | - | . | .
S=C(NCc1ccco1)Nc1ccc(Cl)cn1 | - | ? | - | - | 25.1µM
CC[C@H](C)[C@H](NC(=O)[C@H](CCCN=C(N)N)NC(=O)[C@H](CCCN=C(N)N)NC(=O)[C@H](CC(C)C)NC(=O)[C@H](Cc1ccccc1)NC(=O)CNC(=O)CN)C(=O)N[C@@H](CCCN=C(N)N)C(=O)N1CCC[C@H]1C(=O)N[C@@H](CCCCN)C(=O)N[C@@H](CC(C)C)C(=O)N[C@@H](CCCCN)C(=O)O | - | . | . | . | .
O=C(CSc1ccc(-c2cccnc2)nn1)Nc1ccc(F)cc1F | - | - | - | - | -
Clc1ccc2ccc3cccnc3c2n1 | - | - | - | - | -
COc1ccc(Cl)cc1-n1c(N)c(C(N)=O)sc1=S | 79µM | - | - | - | -
SMILES | VDR inhibitor | TrxR1 inh | TrxR1 substrate | Vif-A3G inh | Vif-APOBEC3F blk
Cc1sc2nc(CSc3nnnn3-c3ccc(Cl)cc3)[nH]c(=O)c2c1C | - | - | - | - | 31.6µM
N#Cc1c(N2CCN(C(=O)c3ccccc3Cl)CC2)nc(-c2ccccc2)c2c1CCCC2 | - | - | - | - | -
CCOc1ccc(C2c3c(-c4ccc(C)cc4)n[nH]c3C(=O)N2c2ccc(Cl)cc2)cc1 (centres undefined) | - | - | - | - | -
CC1=NN(c2ccc(C)cc2)C(=O)/C1=C\C=C\c1ccccc1 | 79.4µM | - | - | ? | ?
O=C(CSc1ccc(-c2ccco2)nn1)Nc1ccc(F)cc1F | ? | 25µM | - | - | -
CC(N=C1NS(=O)(=O)c2ccccc21)C(=O)Nc1ccc(F)cc1Cl (centres undefined) | - | - | - | - | -
COc1cc2c(NC3CCN(C)CC3)nc(N3CCCN(C)CC3)nc2cc1OCCCN1CCCCC1 | . | - | - | - | .
Cn1nnc2c(NCc3ccco3)ncnc21 | . | ? | - | - | .
COc1ccc(C(=O)N/N=C/c2ccc(N3CCOCC3)o2)cc1OC | ? | 28.2µM | - | - | -
O/N=C(/CBr)c1ccc2ccccc2c1 | . | 25.1µM | -[0.0914 µM] | - | .
C=C(C)C(=O)N1CC2(CC(c3cccc(NC(=O)/C=C\C=C/C)c3)=NO2)C[C@H]1C(N)=O (some centres undefined) | 89.1µM | 20µM | - | - | -
CCOC(=O)C1CN(S(=O)(=O)c2ccc(C)cc2)c2ccccc2O1 (centres undefined) | - | 3.16µM | - | - | -
Oc1c(Cl)cc(Cl)cc1C=Nc1ccc(N2CCOCC2)cc1 | 44.7µM | - | - | - | -
